About 2,100 (0.66%) of roughly 320,000 compounds were called active. Roughly 53% stayed inconclusive and do not appear here. Calls follow the shape of the dose curve; as a rule, active = well fitted inhibition curve with a large enough effect in the signal ratio, with a control signal flat (not every such curve was filed as active); inconclusive = small, poorly fitted or top-dose-only effect, or effect the other way, or a change in a side signal; inactive = flat fitted curve, though single readings scatter; the % refers to the signal ratio. Shown is part of a subset that was picked to be rich in actives.
Experiment: qHTS Assay for Lipid Storage Modulators in Drosophila S3 Cells;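 as to cell number change: cells counted by Cell Tracker Red CMTPX staining in the red channel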; as to lipid storage change, negative = inhibition: % is scaled to controls: 0 for no effect and ±100 for the full control effect
Conditions: BODIPY lipid droplet fluorescence, 18-24 h, cells fed with added oleic acid; cell number change: measured here: cell count max response; series mostly up to 46.1 µM; lipid storage change, negative = inhibition: at the top concentration
Outline: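 Drosophila S3 cells loaded with oleic acid (400 uM, as added) and compounds at several concentrations; lipid droplets imaged by 488-nm laser-scanning cytometry, 500–530 nm intensity and object ratio to cell channel. Percent activity normalized to 20 uM Triacsin C.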
Potency is read from the fitted curve at half-maximal effect.

Compound | Potency | cell number change | lipid storage change, negative = inhibition | outcome
O=C(Nc1nnc(C2=COCCO2)o1)c1ccc(S(=O)(=O)N2CCOCC2)cc1 |  | 17.2% | 4.23% (inactive) | 
CCOC(=O)c1cc(C)n(S(=O)(=O)c2ccc(C)cc2)c1C |  | -10.7% | -11.4% (inactive) | 
O=C(CCN1C(=O)/C(=C/c2ccccc2F)SC1=S)Nc1ccccn1 |  | 23.3% | -15% (inactive) | 
O=C(NCCc1nc2ccccc2[nH]1)/C(=C/c1ccco1)NC(=O)c1ccc(Br)o1 |  | -2.37% | -4.25% (inactive) | 
CC(=O)NNC(=O)c1[nH]c2ccc(Cl)cc2c1-c1ccccc1 |  | 19.7% | 24.7% (inactive) | 
O=C(Nc1nc2c(F)cc(F)cc2s1)c1ccc([N+](=O)[O-])o1 | 5.8 µM (active) | -16.4% |  | 
COc1ccc(C(=O)Nc2cnc(NC(=O)c3cccs3)cc2C)cc1 |  | -9.21% | 25.6% (inactive) | 
O=C1OCCN/C1=C\C(=O)c1ccc(Cl)cc1 |  | 19.7% | 4.76% (inactive) | 
Cc1ccc(C(=O)N/N=C/c2ccc(-c3cccc(Cl)c3)o2)cn1 |  | 8.19% | -1.13% (inactive) | 
Cn1cnnc1SCC(=O)N1c2ccccc2-c2c(ssc2=S)C1(C)C |  | 1.3% | 10.2% (inactive) | 
CCOC(=O)N1CCN(c2ncc(C(F)(F)F)cc2Cl)CC1 |  | 23.9% | 28.3% (inactive) | 
CC(=O)c1sc2nsc(SCCN3CCCCC3)c2c1N |  | 1.58% | -3.85% (inactive) | 
CCOC(=O)C1=C(N)N2C(=O)C(C)SC2=C(C(=O)OC)C1c1ccccc1OC (stereo not drawn) |  | -22.7% | -49.1% (inactive) | 
Cc1cn(Cc2ccccc2)c(=O)[nH]c1=O |  | -5.94% | -2.22% (inactive) | 
O=C(C1=C(O)C(=O)N(CCc2ccccc2)C1c1cccs1)c1ccco1 (stereo not drawn) |  |  |  | inactive
Cc1ccc(OCC(=O)N2CCCC(CO)(CCOc3ccccc3)C2)cc1 (stereo not drawn) | 14.6 µM (active) | 13.9% |  | 
COc1ccc(C2=NC(C)(C)Cc3cc(OC)c(OC)cc32)cc1 |  | -1.73% | 14.1% (inactive) | 
COc1cc(/C=C(\C#N)C(=O)NCc2cccs2)ccc1O |  | -0.911% | -8.42% (inactive) | 
O=C(CN1CCN(c2ccccc2O)CC1)NC(c1ccccc1)c1ccccc1 |  | 6.07% | 16.7% (inactive) | 
O=C(c1ccc(-c2ccccc2)c(F)c1)C1CCCN(CCCn2cccn2)C1 (stereo not drawn) |  | 2.71% | -9.68% (inactive) | 
O=C(COc1ccc(Cl)cc1Cl)N/N=C/C1CC=CCC1 (stereo not drawn) | 1.84 µM (active) | -11.9% |  | 
CCOC(=O)c1c(C)nc2c3ccccc3ccn12 |  | -20.3% |  | inactive
Cc1ccc(CS(=O)(=O)c2ncc(Cl)c(C(=O)Nc3ccc(OC(F)F)cc3)n2)cc1 | 1.16 µM (active) |  |  | 

Compound | Potency | cell number change | lipid storage change, negative = inhibition | outcome
CNc1nc(N)c([N+](=O)[O-])c(Nc2ccccc2OC)n1 |  | 11.2% | 9.33% (inactive) | 
CC[n+]1c(/C=C/C=C/N(C(C)=O)c2ccccc2)sc2ccccc21 |  | 10.1% | -11.3% (inactive) | 
COc1ccc(C2/C=C\CN(S(=O)(=O)/C=C/c3ccccc3)[C@H](Cc3ccccc3)C(=O)N2Cc2ccc(F)cc2)cc1 (stereo partly drawn) |  | 2.68% | 13.6% (inactive) | 
O=[N+]([O-])c1ccc(-c2csc(Nc3ccccc3)[n+]2Cc2ccccc2)cc1 | 13 µM (active) | -27.2% |  | 
CCOc1ccc(CCNC(=O)c2ccccc2OCc2c(C)noc2C)cc1OCC |  | 4.08% | 5.43% (inactive) | 
CCc1ccc(NC(=S)N(CCN2CCOCC2)Cc2ccccc2F)cc1 |  | 13.9% | 5.57% (inactive) | 
Cc1ccccc1S(=O)(=O)Cc1ccc(C(=O)NC(C)c2ccccc2)o1 (stereo not drawn) |  |  |  | inactive
COC(=O)c1ccc(OC(=O)c2ccccn2)cc1 |  | 10.3% | -5.28% (inactive) | 
CCCc1cc2c(=O)c(-c3ccccn3)c(C)oc2cc1O |  | -9.21% | 11.3% (inactive) | 
CCOc1c([N+](=O)[O-])cc2c(C)c(C(=O)N3CCN(C)CC3)oc2c1OCC |  | -1.04% | 15.5% (inactive) | 
Cc1cc2c(cc1S(=O)(=O)Nc1cccc(C)c1C)n(C)c(=O)c(=O)n2C | 9.2 µM (active) | -26.2% |  | 
COc1ccc(NC(=O)N2Cc3ccccc3CC2C(=O)NC(C)(C)C)cc1 (stereo not drawn) |  | -0.759% | -2.72% (inactive) | 
CCOC(=O)C1(Cc2cccc(Cl)c2)CCCN(C(=O)c2cc(CC)on2)C1 (stereo not drawn) | 2.31 µM (active) | -22.9% |  | 
CCCN(C(=O)c1c(-c2ccccc2)noc1C)c1c(N)n(Cc2ccccc2)c(=O)[nH]c1=O | 1.84 µM (active) | 9.83% |  | 
CCOc1ccc(NC(=O)CSc2nnc(CNC(=O)c3ccco3)o2)cc1 |  | 12.8% | 4.79% (inactive) | 
Cc1cc(C)c(OCC(O)CNC(C)(C)C)c(C)c1 (stereo not drawn) |  | 1.51% |  | inactive
Cc1nn(C)c(=S)n1-c1ccc(Cl)cc1 |  | 4.59% |  | inactive
Cc1ccc(Nc2ccccc2)nn1 |  | 17% | 5.52% (inactive) | 
CC(=O)Nc1ccc(-c2csc(NC(=O)C3=COCCO3)n2)cc1 |  |  | -16.5% [at 0.0737 µM] (inactive) | 
CN(CCOc1ccc(F)cc1)Cc1ccccc1 |  | 11.7% | 11.2% (inactive) | 
O=C(NCCN1CCOCC1)c1cccc(S(=O)(=O)N2CCCC2)c1 |  | 2.89% |  | inactive
COc1ccc(S(=O)(=O)Oc2ccc(C(=S)N3CCOCC3)cc2OC)cc1 |  | -13.8% |  | inactive
CCC(C)C1NC(=S)N(Cc2ccccc2)C1=O (stereo not drawn) |  | -14.7% | 4.29% (inactive) | 

— PubChem BioAssay AID2685 (National Center for Advancing Translational Sciences (NCATS), 2010)
